# Unmarked numbers belong to inactive results. Records with an inconclusive call do not appear. Where a call stands in place of a potency, no number is given. The source made the active and inactive calls. Unless noted, calls come from the whole dose curve; as a rule, active = well fitted curve in the direction sought with a large enough effect in the repeat runs; inconclusive = weak or mixed curves; inactive = no such curve, though single readings can be large; an effect the other way counts as inactive or inconclusive.
# Legend:
# [1] = target: Thyrotropin receptor (Homo sapiens) (UniProt P16473); assay: qHTS assay to identify small molecule antagonists of the thyroid stimulating hormone receptor (TSHR) signaling pathway (AID 1259385; calls by dose curve; note: nearly all actives have a fitted effect of over 20% in size)
# Chain of Thyrotropin receptor (Homo sapiens) (P16473 whole entry, looked up): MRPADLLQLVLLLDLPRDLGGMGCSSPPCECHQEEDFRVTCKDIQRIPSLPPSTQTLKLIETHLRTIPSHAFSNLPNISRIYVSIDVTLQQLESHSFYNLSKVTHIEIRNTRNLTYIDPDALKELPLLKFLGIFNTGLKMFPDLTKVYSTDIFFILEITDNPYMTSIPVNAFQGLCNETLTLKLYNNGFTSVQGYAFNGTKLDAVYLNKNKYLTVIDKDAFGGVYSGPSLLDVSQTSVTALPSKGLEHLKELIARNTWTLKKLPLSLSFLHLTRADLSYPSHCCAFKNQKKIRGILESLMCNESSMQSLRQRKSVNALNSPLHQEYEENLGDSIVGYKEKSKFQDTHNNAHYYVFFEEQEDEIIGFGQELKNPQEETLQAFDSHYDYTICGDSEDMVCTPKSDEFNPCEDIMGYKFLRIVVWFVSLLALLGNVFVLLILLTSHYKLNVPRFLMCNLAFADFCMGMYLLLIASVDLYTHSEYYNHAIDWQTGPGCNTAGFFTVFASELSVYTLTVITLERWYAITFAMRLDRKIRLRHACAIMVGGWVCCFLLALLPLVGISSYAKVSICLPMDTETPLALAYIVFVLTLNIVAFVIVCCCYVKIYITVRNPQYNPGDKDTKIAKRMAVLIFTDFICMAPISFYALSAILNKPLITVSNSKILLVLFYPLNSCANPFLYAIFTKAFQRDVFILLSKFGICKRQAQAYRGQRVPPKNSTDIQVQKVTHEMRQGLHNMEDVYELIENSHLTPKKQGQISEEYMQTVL
# Summary of the method: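 TSHR-HEK293 cells were plated and held 18 h at 37C/5% CO2, then given compound plus Ro20-1724 and stimulated with TSH at 1.5 ng/mL final. After 30 min at room temperature, cAMP was detected with cAMP-d2/anti-cAMP-cryptate (1 h) by fluorescence.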
# [2] = qHTS assay to identify small molecule agonists of the estrogen receptor alpha (ER-alpha) signaling pathway in the presence of an antagonist - cell viability counter screen (AID 1259386);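 note: series mostly up to about 92 µM; cells exposed to compounds for 22 h at 37 °C before the viability read; nearly all actives have a fitted effect of over 30% in size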
# Summary of the method: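 In this counter screen, compound effects on VM7Luc4E2 viability were tested in the presence of the antagonist ICI-182,780 at 10.0nM final. Compounds were dosed at 15 concentrations, exposure lasted 22hr, and the CellTiter-Fluor signal was read.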
# [3] = target: Progesterone receptor (Homo sapiens) (UniProt P06401); assay: qHTS assay to identify small molecule antagonists of the progesterone receptor (PR) signaling pathway (AID 1346795; active = well fitted inhibition curve with a large enough effect in the signal ratio in the repeat runs, not every such curve was filed as active; the % refers to the signal ratio)
# Chain of Progesterone receptor (Homo sapiens) (P06401 whole entry, looked up): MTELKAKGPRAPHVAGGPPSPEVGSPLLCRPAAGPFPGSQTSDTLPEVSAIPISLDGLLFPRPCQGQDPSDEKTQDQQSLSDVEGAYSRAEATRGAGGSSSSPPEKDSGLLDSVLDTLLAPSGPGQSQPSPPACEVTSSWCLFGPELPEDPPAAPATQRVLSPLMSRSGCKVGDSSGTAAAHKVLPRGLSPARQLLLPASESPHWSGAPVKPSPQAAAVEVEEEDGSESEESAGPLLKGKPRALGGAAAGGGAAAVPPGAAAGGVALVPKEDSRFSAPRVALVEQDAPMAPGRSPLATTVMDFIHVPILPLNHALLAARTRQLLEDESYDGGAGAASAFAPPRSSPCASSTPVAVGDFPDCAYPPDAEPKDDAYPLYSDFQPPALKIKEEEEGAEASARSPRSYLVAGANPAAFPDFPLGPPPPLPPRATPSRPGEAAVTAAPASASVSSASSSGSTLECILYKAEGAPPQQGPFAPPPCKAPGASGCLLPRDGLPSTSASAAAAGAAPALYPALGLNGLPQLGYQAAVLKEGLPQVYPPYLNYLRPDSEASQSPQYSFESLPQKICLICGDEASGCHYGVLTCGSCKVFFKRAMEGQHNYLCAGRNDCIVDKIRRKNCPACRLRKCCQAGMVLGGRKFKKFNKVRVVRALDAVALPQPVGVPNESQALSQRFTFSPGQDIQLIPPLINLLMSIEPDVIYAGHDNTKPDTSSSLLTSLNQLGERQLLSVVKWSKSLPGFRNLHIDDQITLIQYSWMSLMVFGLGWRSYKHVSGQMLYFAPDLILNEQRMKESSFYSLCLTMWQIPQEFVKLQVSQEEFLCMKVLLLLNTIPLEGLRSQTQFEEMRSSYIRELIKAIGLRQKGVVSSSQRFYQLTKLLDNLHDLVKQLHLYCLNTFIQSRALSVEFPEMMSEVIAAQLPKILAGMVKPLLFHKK
# Summary of the method: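 Screening used a GripTite HEK293T line with PR-responsive UAS-beta-lactamase. Cells were challenged with compound in the presence of 1 nM R5020 final for 16 hr at 37C; B/G FRET substrate, 2 hr room temperature, fluorescence.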
# [4] = qHTS assay to identify small molecule agonists of the progesterone receptor (PR) signaling pathway - cell viability counter screen (AID 1346799; calls by dose curve; note: nearly all actives have a fitted effect of over 45% in size)
# Summary of the method: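 Using the same plates as the PR reporter screen, HEK293T PR-UAS-bla cells received compounds for 16 hr at 37C and were then lysed with CellTiter-Glo; luminescence was read 30 min later at room temperature.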
# [5] = qHTS assay to identify small molecule antagonists of the TGF-beta/Smad signaling pathway - cell viability counter screen (AID 1346824); note: nearly all actives have a fitted effect of over 50% in size
# Summary of the method: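 SBE-bla HEK 293T cells were plated overnight at 37 C, then given compounds in DMSO plus TGF-beta1 (added as 0.25 ng/mL solution) for 5 hr. After the bla read, CellTiter-Glo was added to the same wells and luminescence read after 30 min at room temperature.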
# [6] = qHTS assay to identify small molecule agonists of the TGF-beta/Smad signaling pathway (AID 1346859; active = well fitted activation curve with a large enough effect in the signal ratio in the repeat runs, not every such curve was filed as active; the % refers to the signal ratio; note: series mostly up to about 77 µM)
# Summary of the method: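 Beta-lactamase reporter activity downstream of Smad binding elements was measured in stably transfected HEK 293T cells; compounds were incubated for 5 hr, substrate for 2 hr at room temperature.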
# [7] = target: Thyrotropin-releasing hormone receptor (Homo sapiens) (UniProt P34981); assay: qHTS assay to identify small molecule antagonists of the thyrotropin-releasing hormone receptor (TRHR) signaling pathway (AID 1346877; active = well fitted inhibition curve with a large enough effect in the repeat runs, not every such curve was filed as active; note: series mostly up to about 51 µM)
# Chain of Thyrotropin-releasing hormone receptor (Homo sapiens) (P34981 whole entry, looked up): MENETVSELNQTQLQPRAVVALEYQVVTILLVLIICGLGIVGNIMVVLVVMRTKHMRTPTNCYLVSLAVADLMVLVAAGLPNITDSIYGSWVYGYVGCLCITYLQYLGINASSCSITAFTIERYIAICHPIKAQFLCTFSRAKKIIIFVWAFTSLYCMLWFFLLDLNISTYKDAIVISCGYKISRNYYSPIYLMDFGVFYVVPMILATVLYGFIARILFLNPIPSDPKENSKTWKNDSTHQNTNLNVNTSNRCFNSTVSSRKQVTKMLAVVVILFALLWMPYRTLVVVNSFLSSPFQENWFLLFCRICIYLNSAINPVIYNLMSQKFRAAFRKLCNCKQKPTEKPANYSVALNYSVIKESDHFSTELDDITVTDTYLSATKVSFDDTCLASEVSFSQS
# Summary of the method: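 Kinetic fluorescence (3 min, 1 s resolution) following stimulation with TRH at 1 nM final; HEK293 cells bearing human TRHR; 5 min compound preincubation at RT; concentration-response over 15 points, triplicates.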
# [8] = target: Thyrotropin-releasing hormone receptor (Homo sapiens) (UniProt P34981); assay: qHTS assay to identify small molecule agonists of the thyrotropin-releasing hormone receptor (TRHR) signaling pathway (AID 1346891; calls by dose curve;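 note: HEK293 cells expressing TRHR with calcium dye readout; series mostly up to about 58 µM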)
# Summary of the method: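 Overnight-plated (18 h, 37 °C, 5% CO2) TRHR-Hek293 cells; 2 h calcium dye at 37 °C; compound in DMSO; 3-min kinetic fluorescence read.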
# [9] = Human pregnane X receptor (PXR) small molecule agonists, qHTS cell viability counter screen (AID 1346977); note: nearly all actives have a fitted effect of over 50% in size; note: potency is the fitted concentration of half-maximal effect
# Summary of the method: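 After a 5hr pre-incubation, PXR-Luc HepG2 cells received compounds plus positive control in DMSO and were kept 24hr at 37C. Cell viability was quantified by fluorescence from CellTiter-Fluor added for the final hour.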
# [10] = Caspase-3/7 induction in HepG2 cells by small molecules, qHTS assay (AID 1346978); note: nearly all actives have a fitted effect of over 15% in size
# Summary of the method: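 Wild-type HepG2 cells (2,000/well) were settled 5 h at 37 C, 5% CO2, then exposed to compounds in DMSO for 17 h. Caspase-3/7 activity was read by luminescence 30 min after adding Caspase-Glo 3/7 reagent at room temperature.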
# [11] = Caspase-3/7 induction in CHO-K1 cells by small molecules, qHTS cell viability counter screen (AID 1346979); note: nearly all actives have a fitted effect of over 35% in size
# Summary of the method: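 Multiplexed with Caspase-Glo 3/7 in CHO-K1 cells, this counter screen added CellTiter-Fluor after 16hr of compound exposure and recorded fluorescence 1hr later.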
# [12] = Caspase-3/7 induction in CHO-K1 cells by small molecules, qHTS assay (AID 1346980); note: nearly all actives have a fitted effect of over 15% in size
# Summary of the method: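 Wild-type cells were seeded at 1,500 per well and settled 5 hr at 37 C, 5% CO2, then exposed to DMSO-dissolved compounds for 17 hr. Caspase-Glo 3/7 reagent was added, and luminescence was read after 30min at room temperature.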
# [13] = Caspase-3/7 induction in HepG2 cells by small molecules, qHTS cell viability counter screen (AID 1346981); note: series mostly up to about 92 µM; nearly all actives have a fitted effect of over 30% in size
# Summary of the method: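 In this quantitative HTS counter screen, compounds delivered in DMSO were left on unmodified HepG2 cells for 16 hr at 37 C. Viability was then determined fluorometrically with CellTiter-Fluor, in parallel with caspase-3/7 induction in the same wells.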
# [14] = target: Nuclear receptor subfamily 1 group I member 2 (Homo sapiens) (UniProt O75469); assay: Human pregnane X receptor (PXR) small molecule agonists, qHTS assay (AID 1346982); note: nearly all actives have a fitted effect of over 35% in size; note: potency is the fitted concentration of half-maximal effect
# Chain of Nuclear receptor subfamily 1 group I member 2 (Homo sapiens) (O75469 whole entry, looked up): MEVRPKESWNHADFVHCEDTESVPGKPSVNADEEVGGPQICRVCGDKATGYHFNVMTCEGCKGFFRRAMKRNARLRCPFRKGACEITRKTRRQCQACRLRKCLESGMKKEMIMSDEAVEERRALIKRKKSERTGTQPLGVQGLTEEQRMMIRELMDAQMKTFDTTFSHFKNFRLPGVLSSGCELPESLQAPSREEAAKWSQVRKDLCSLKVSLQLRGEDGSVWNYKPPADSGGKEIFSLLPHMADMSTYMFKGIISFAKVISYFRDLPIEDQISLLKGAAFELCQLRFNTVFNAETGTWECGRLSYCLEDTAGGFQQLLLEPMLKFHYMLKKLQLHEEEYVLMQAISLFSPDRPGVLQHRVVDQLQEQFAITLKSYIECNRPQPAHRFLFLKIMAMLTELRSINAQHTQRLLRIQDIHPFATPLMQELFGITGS
# Summary of the method: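 Reporter HepG2 cells expressing PXR-Luc are cultured in charcoal-stripped FBS (5%), treated with compounds for 24 hr at 37 C, and assayed by ONE-Glo luminescence after 30 min at room temperature.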
# [15] = target: Progesterone receptor (Homo sapiens) (UniProt P06401); assay: qHTS assay to identify small molecule agonists of the progesterone receptor (PR) signaling pathway (AID 1346784; calls by dose curve; note: nearly all actives have a fitted effect of over 30% in size)
# Summary of the method: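 Seed PR-UAS-bla HEK 293T cells (2% charcoal-stripped FBS), incubate 6 hr at 37C; add compounds in DMSO, 16 hr at 37C; add LiveBLAzer B/G substrate, 2 hr RT; read fluorescence intensity.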
# [16] = qHTS assay to identify small molecule antagonists of the progesterone receptor (PR) signaling pathway - cell viability counter screen (AID 1346798); note: series mostly up to about 92 µM; nearly all actives have a fitted effect of over 50% in size
# Summary of the method: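 Measures cytotoxicity in parallel with the PR antagonist reporter read: HEK293T PR-UAS-bla cells get compound and R5020 for 16 hr, and remaining viable cells are quantified by CellTiter-Glo luminescence.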
# [17] = qHTS assay to identify small molecule agonists of the TGF-beta/Smad signaling pathway - cell viability counter screen (AID 1346829); note: top concentration of the series differs between compounds; nearly all actives have a fitted effect of over 45% in size
# Summary of the method: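 In parallel with the Smad reporter read, viability of HEK 293T cells stably carrying SBE-bla is quantified by ATP luminescence following 5 hr compound treatment.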
# [18] = target: Nuclear receptor subfamily 1 group I member 2 (Homo sapiens) (UniProt O75469); assay: CYP3A4 induction through human pregnane X receptor (PXR) by small molecules, qHTS assay (AID 1346984); note: nearly all actives have a fitted effect of over 40% in size; note: potency is the fitted concentration of half-maximal effect
# Summary of the method: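 Induction measured in HepG2-based DPX-2 cells co-expressing human PXR and a CYP3A4 promoter-driven luciferase. After a 24-hour compound exposure, cells received CYP3A4 luciferin substrate at 3uM final for 3 hours, and light output was then recorded.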
# [19] = target: Nuclear receptor subfamily 1 group I member 2 (Homo sapiens) (UniProt O75469); assay: Human pregnane X receptor (PXR) activation by small molecules, qHTS assay (AID 1346985); note: nearly all actives have a fitted effect of over 40% in size
# Summary of the method: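 DPX-2 cells (HepG2 co-transfected with a PXR response element and a CYP3A4-promoter luciferase construct) were seeded at 2,000 per well, rested 5 hr at 37C, then exposed to DMSO-dissolved compounds for 24 hr. Activation was read as luciferase luminescence.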
# [20] = target: Nuclear receptor subfamily 1 group I member 2 (Rattus norvegicus) (UniProt Q9R1A7); assay: Rat pregnane X receptor (rPXR) activation by small molecules, qHTS assay (AID 1346983); conditions: rPXR luciferase reporter cells, One-Glo luminescence, 24 h; hits give high values; note: nearly all actives have a fitted effect of over 20% in size
# Chain of Nuclear receptor subfamily 1 group I member 2 (Rattus norvegicus) (Q9R1A7 whole entry, looked up): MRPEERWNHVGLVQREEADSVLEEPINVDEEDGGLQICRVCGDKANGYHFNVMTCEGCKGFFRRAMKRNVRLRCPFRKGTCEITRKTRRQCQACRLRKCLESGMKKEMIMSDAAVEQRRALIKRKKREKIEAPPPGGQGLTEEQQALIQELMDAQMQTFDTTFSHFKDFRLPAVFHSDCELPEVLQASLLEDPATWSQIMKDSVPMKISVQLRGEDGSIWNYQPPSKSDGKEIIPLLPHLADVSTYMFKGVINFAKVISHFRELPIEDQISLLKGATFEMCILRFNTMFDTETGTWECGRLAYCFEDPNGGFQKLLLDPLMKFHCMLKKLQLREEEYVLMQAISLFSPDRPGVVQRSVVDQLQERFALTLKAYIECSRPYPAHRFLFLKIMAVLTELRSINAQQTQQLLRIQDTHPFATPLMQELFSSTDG
# Summary of the method: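 Cell-based rPXR luciferase reporter assay, 2,000 cells per well, rested 5hr at 37 C before compound addition in DMSO, then 24 hr at 37 C. One-Glo reagent was added and luminescence read after 30 min at room temperature.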
Structure (SMILES),Potency [1],Potency [2],Potency [3],Potency [4],Potency [5],outcome [6],outcome [7],outcome [8],Potency [9],Potency [10],Potency [11],outcome [12],Potency [13],Potency [14],Potency [15],Potency [16],outcome [17],Potency [18],Potency [19],max activation [20]
CC(NC(CCc1ccccc1)C(=O)O)C(=O)N1C(=O)N(C)CC1C(=O)O (configuration not stated),inactive,inactive,inactive,inactive,inactive,inactive,inactive,inactive,inactive,inactive,inactive,inactive,inactive,inactive,–,–,–,–,–,–
CCCCCCCCCCCCCCCCC,inactive,inactive,inactive,inactive,inactive,inactive,inactive,inactive,inactive,inactive,inactive,–,inactive,inactive,–,–,–,–,–,–
CO[Si](CCCOCC1CO1)(OC)OC (configuration not stated),–,inactive,inactive,inactive,inactive,inactive,inactive,inactive,inactive,inactive,inactive,inactive,inactive,inactive,inactive,inactive,–,–,–,–
CCN(CC)CCOCCOC(=O)C1(c2ccccc2)CCCC1,inactive,–,–,inactive,inactive,inactive,–,–,26.6 µM (active),inactive,inactive,inactive,inactive,–,inactive,–,inactive,12.6 µM (active),–,–
O=C1OC(=O)C2CCCCC12 (configuration not stated),–,inactive,inactive,inactive,inactive,inactive,–,–,inactive,inactive,inactive,inactive,inactive,inactive,inactive,inactive,–,–,–,–
CC(C(=O)O)c1ccc(CC2CCCC2=O)cc1 (configuration not stated),–,inactive,–,inactive,inactive,inactive,inactive,inactive,inactive,inactive,inactive,inactive,inactive,inactive,inactive,inactive,inactive,–,–,–
Cn1c(N)c(N=O)c(=O)n(C)c1=O,–,inactive,–,inactive,inactive,inactive,inactive,inactive,inactive,inactive,inactive,inactive,inactive,inactive,–,inactive,inactive,–,–,–
COC(=O)c1ccc(C)cc1C1=NC(C)(C(C)C)C(=O)N1 (configuration not stated),–,inactive,–,inactive,inactive,inactive,inactive,inactive,inactive,inactive,inactive,inactive,inactive,–,inactive,inactive,inactive,–,–,–
COc1ccc(CCN(C)CCCC(C#N)(c2cc(OC)c(OC)c(OC)c2)C(C)C)cc1OC (configuration not stated),–,–,inactive,inactive,inactive,inactive,inactive,inactive,26.6 µM (active),inactive,inactive,inactive,–,4.73 µM (active),–,inactive,inactive,–,–,–
CC(=O)CC(C)(C)C1CCCCC1,–,inactive,–,inactive,inactive,inactive,inactive,–,inactive,inactive,inactive,–,inactive,inactive,–,inactive,inactive,–,–,–
Cc1c(O)cccc1O,–,inactive,inactive,inactive,inactive,inactive,inactive,inactive,inactive,inactive,inactive,inactive,inactive,inactive,inactive,inactive,inactive,–,–,–
CC(C[N+](C)(C)C)OC(N)=O (configuration not stated),–,inactive,inactive,inactive,inactive,inactive,inactive,–,inactive,inactive,inactive,inactive,inactive,inactive,inactive,inactive,inactive,inactive,inactive,–
OC(CCN1CCCCC1)(c1ccccc1)C1CC2C=CC1C2 (configuration not stated),–,inactive,inactive,inactive,inactive,inactive,inactive,inactive,–,inactive,inactive,inactive,inactive,10.6 µM (active),inactive,inactive,–,28.2 µM (active),–,-2.76%
CC(=O)Nc1c(I)cc(I)c(C(=O)O)c1I,–,inactive,inactive,inactive,inactive,inactive,–,–,inactive,inactive,inactive,inactive,inactive,inactive,–,inactive,inactive,inactive,inactive,–
C[N+](C)(C)CCCCCC[N+](C)(C)C,–,inactive,inactive,inactive,inactive,inactive,inactive,inactive,inactive,inactive,inactive,inactive,inactive,–,inactive,inactive,inactive,–,–,0.135%
CC(=O)OCC(=O)[C@@]1(O)CC[C@H]2[C@@H]3CCC4=CC(=O)CC[C@]4(C)[C@H]3C(=O)C[C@@]21C,–,inactive,–,inactive,inactive,inactive,–,–,inactive,inactive,inactive,inactive,inactive,inactive,inactive,inactive,inactive,–,–,–
CN(C(=O)c1c(O)c2ccccc2n(C)c1=O)c1ccccc1,–,inactive,inactive,–,inactive,inactive,–,–,inactive,inactive,inactive,inactive,inactive,–,–,–,–,–,–,–
CC/C=C\CC/C=C/CO,–,inactive,inactive,inactive,inactive,inactive,inactive,inactive,inactive,inactive,inactive,inactive,inactive,inactive,–,inactive,inactive,–,–,–

# Reference: PubChem BioAssay (Tox21)
